Source: PubChem BioAssay (NCI)
Compounds without any hit were thinned out: in the full panel of roughly 79,000, 15% have a hit. Calls of active or inactive are those of the source. No stated cut-off is given here; in the data, active means growth inhibition above about 70%; inactive means the rest.

Tests used:
[1] = NCI Yeast Anticancer Drug Screen. Data for the rad50 strain (AID 155);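 further: 0% = growth of vehicle-only cultures of the same strain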; details: S. cerevisiae rad50 strain growth inhibition; at 50.0 µM; hits give high values
Summary of the method: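 Vehicle-treated cultures provide the reference for the growth inhibition reported for compound-exposed, repair-deficient yeast.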

[2] = NCI Yeast Anticancer Drug Screen. Data for the mec2-1 strain (AID 157); details: S. cerevisiae mec2-1 strain, at 50.0 µM, hits give high values
Summary of the method: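 Readout is yeast growth inhibition, normalised to vehicle-treated controls, in the mec2-1 strain exposed to compound.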

[3] = NCI Yeast Anticancer Drug Screen. Data for the sgs1 mgt1 strain (AID 161);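 further: 0% = growth of cultures given vehicle only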; details: S. cerevisiae sgs1 mgt1 strain, at 50.0 µM, hits give high values
Summary of the method: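 Yeast cells carrying a defined DNA-repair defect were exposed to test compounds. Growth inhibition was measured relative to vehicle-treated controls.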

[4] = NCI Yeast Anticancer Drug Screen. Data for the cln2 rad14 strain (AID 165);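 further: 0% = growth equal to vehicle treated cultures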; details: S. cerevisiae cln2 rad14 strain, at 50.0 µM, hits give high values
Summary of the method: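 Relative to vehicle controls, growth inhibition of compound-treated cln2 rad14 yeast was recorded.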

[5] = NCI Yeast Anticancer Drug Screen. Data for the bub3 strain (AID 167); details: S. cerevisiae bub3 mutant strain, at 50.0 µM, hits give high values
Summary of the method: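 Mutant yeast screening strain plus compound; vehicle-treated cultures serve as the 0% inhibition reference.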

[6] = NCI Yeast Anticancer Drug Screen. Data for the mlh1 rad18 strain (AID 175); details: S. cerevisiae mlh1 rad18 strain growth inhibition; at 50.0 µM; hits give high values
Summary of the method: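 Test agents were incubated with a yeast strain of defined genotype (DNA damage repair defect). Inhibition of growth was derived by comparison with vehicle-exposed cultures.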

Measured: growth inhibition

O=S1Nc2ccccc2[C@H]2[C@@H]1[C@H]1O[C@@H]2c2ccccc21 (stereo partly specified)
inactive: [1] -3.6% | [2] -5.65% | [3] -23.6% | [4] -27.6% | [5] -6.6% | [6] -0.85%

Cc1cc(NC(=O)N(CCCl)N=O)c(C)cc1NC(=O)c1ccccc1
inactive: [1] 24.5% | [2] -22.5% | [3] 40.5% | [4] -3.4% | [5] -0.5% | [6] 55.2%

CC1(C)CCc2cc3c(O)c(-c4ccccc4)c(=O)oc3cc2O1
inactive: [1] -9.45% | [2] 2.15% | [3] -0.65% | [4] -17.2% | [5] -5.75% | [6] 7.45%

O=[N+]([O-])c1ccc(C2ON2C2CCCCC2)cc1 (stereo unspecified)
inactive: [1] -0.75% | [2] -2.55% | [3] 18.7% | [4] -22.3% | [5] -10.8% | [6] 5.3%

O=COCc1ccc2c(c1)OCO2
inactive: [1] 35.3% | [2] 36.9% | [3] 22.9% | [4] 15.2% | [5] 10.1% | [6] 27.8%

Cc1c(-c2ccccc2)noc1-n1nnc2ccccc2c1=O
inactive: [1] -7.45% | [2] 29.6% | [3] 11.4% | [4] -42.8% | [5] 48.4% | [6] 9.05%

[N-]=[N+]=Nc1ccc(NCCCCCC(=O)ON2C(=O)CCC2=O)c([N+](=O)[O-])c1
inactive: [2] 9.25% | [4] 19.4% | [5] 4.7% | [6] 67%
active: [1] 72% | [3] 77.7%

O=c1[nH]c2cc3[nH]c(=O)c(=O)[nH]c3cc2[nH]c1=O
inactive: [1] -21.8% | [2] -16.6% | [3] -6.7% | [4] 8.85% | [5] -5.7% | [6] -17.2%

CC(=O)c1ccccc1[N+](=O)[O-]
inactive: [1] 2.95% | [2] -12.5% | [3] 21.7% | [4] 5.85% | [5] -7.55% | [6] 30.1%

NC(=O)CNCC1Cc2ccccc21 (stereo unspecified)
inactive: [1] 21.8% | [2] 6.85% | [3] 0.1% | [4] -16.4% | [5] 4.6% | [6] 7.45%

CCN(CC)C(=S)N1CCCCC1
inactive: [1] 10.2% | [2] -14.6% | [3] -14.2% | [4] -65.4% | [5] -15.9% | [6] -7.25%

O=[N+]([O-])c1ccc2c(c1)Cc1cccc([N+](=O)[O-])c1-2
inactive: [1] 2% | [2] -2.1% | [3] 0.25% | [4] -21.9% | [5] -5.9% | [6] 9.5%

CC(=O)/C(=C/N1C(=O)CC(=O)NC1=S)C(=O)Nc1ccccc1
inactive: [1] -24.8% | [2] -26.5% | [3] -39.9% | [4] 3.85% | [5] -17.5% | [6] -20.7%

c1ccc2c3c(ccc2c1)CCC3
inactive: [1] -20.9% | [2] -42.9% | [3] -35% | [4] 10% | [5] -25.4% | [6] -12.4%

CCCCN1C(=O)c2cc(=O)[nH]c(O)c2C1C (stereo unspecified)
inactive: [1] -19.4% | [2] 6.35% | [3] -25.9% | [4] -0.55% | [5] -27.1% | [6] 3.25%

Cc1[nH]c(/N=C/c2ccc(N(C)C)cc2)c(C#N)c1C
inactive: [1] -10.1% | [2] -0.6% | [3] -18.4% | [4] -8% | [5] -5.75% | [6] -7.75%

CCOC(=O)c1ccc(C)cc1F
inactive: [1] -1.85% | [2] 2.3% | [3] 0.2% | [4] -38.6% | [5] -7.8% | [6] 7.65%

O=C(Nc1cc(S(=O)(=O)O)cc2cc(S(=O)(=O)O)c(N=Nc3cc(Nc4nc(Cl)nc(Nc5ccc(S(=O)(=O)O)cc5)n4)ccc3S(=O)(=O)O)c(O)c12)c1ccccc1
inactive: [1] 17.9% | [2] -10.1% | [3] 10.8% | [4] 3.5% | [5] 0.05% | [6] 25.2%

CN1CCC(=C2c3ccccc3CC(O)c3sccc32)CC1 (stereo unspecified)
inactive: [1] 24.2% | [2] 5.7% | [3] -16.6% | [4] 3.5% | [5] 9.2% | [6] 39%

C1=C(c2ccccc2)CC(c2ccc(-c3ccccc3)cc2)=C1
inactive: [1] 6.9% | [2] 1.15% | [3] 1.55% | [4] -27.6% | [5] -10.2% | [6] 16.4%

COc1cc(C(=O)Oc2c(C(C)=O)sc3c2c(=O)n(-c2ccccc2)c(=S)n3-c2ccccc2)cc(OC)c1OC
inactive: [1] 19.7% | [2] -5.8% | [3] 8.45% | [4] -13.7% | [5] 17.9% | [6] 22.5%

CCCCOC(=O)C1CCCCC1C(=O)OCCCC (stereo unspecified)
inactive: [1] -3.7% | [2] 14.8% | [3] -0.45% | [4] 63.1% | [5] 12.2% | [6] -21.4%

Cc1cc(C)c2ccc(NC(=O)CCC(=O)O)nc2n1
inactive: [1] -15.1% | [2] -32.5% | [3] 7.45% | [4] 10.7% | [5] -27.4% | [6] -13.4%

NC(Cc1cnc[nH]1)C(=O)NCC(=O)O (stereo unspecified)
inactive: [1] -11.4% | [2] -6.2% | [3] -11.8% | [4] -10.2% | [5] 4.3% | [6] -8.95%

COC1OC2COC(c3ccccc3)OC2C(O)C1N=[N+]=[N-] (stereo unspecified)
inactive: [1] 3.4% | [2] 0.7% | [3] -1.35% | [4] -19.9% | [5] -4.4% | [6] 7.9%

Fc1ccc(CSc2cnnc(SCc3ccc(F)cc3)c2SCc2ccc(F)cc2)cc1
inactive: [1] -23.2% | [2] 2.75% | [3] -20.2% | [4] -21.9% | [5] -13.9% | [6] -34.7%

O=C(CC(=O)c1ccccc1)Nc1cccnc1
inactive: [1] -21.2% | [2] 8.9% | [3] -0.3% | [4] -21.2% | [5] -1.8% | [6] -6.95%

COc1ccc(CC(=O)c2c(O)c3c(c(CC=C(C)C)c2OC)OC(C)(C)C=C3)cc1
inactive: [1] 22.4% | [2] -26.3% | [3] -14.8% | [4] 4.15% | [5] -2.75% | [6] 14.2%

NNC(=O)Sc1ccccc1
inactive: [1] -14.8% | [2] 9.65% | [3] -12.8% | [4] -31.9% | [5] -12.3% | [6] -0.45%

CC(C)C(=O)Nc1ccc([N+](=O)[O-])cc1
inactive: [1] 26.1% | [2] 4.2% | [3] 10.8% | [4] 9.4% | [5] -36% | [6] -17.3%

CC(C)COC1CN=NN1/C=C1\CCOC1=O (stereo unspecified)
inactive: [1] -4.2% | [2] 10.4% | [3] 14.3% | [4] -6.65% | [5] 24.2% | [6] -3%

CC(NS(=O)(=O)c1ccccc1)C(N)=O (stereo unspecified)
inactive: [1] 2.75% | [2] 2.1% | [3] 3.55% | [4] -11.2% | [5] 6.95% | [6] -2.4%

O=C(O)CCNCCO
inactive: [1] -3.5% | [2] 13.4% | [3] 5.1% | [4] -18.6% | [5] 20.1% | [6] 2.45%

O=C(CCS(=O)(=O)CCC(=O)c1cccs1)c1cccs1
inactive: [1] 4.2% | [2] 10.3% | [3] 1.9% | [4] -4.15% | [5] -3.55% | [6] 15.6%

CCOC(=O)C(=O)C(C(=O)c1ccccn1)c1nc2n(c1O)C(=N)N=N2 (stereo unspecified)
inactive: [1] -4.1% | [2] 4.4% | [3] -3.1% | [4] -0.25% | [5] -5.35% | [6] 5.3%

CCN(CC)c1ccc2cc(C(=O)Nc3nc(C45CC6CC(CC(C6)C4)C5)cs3)c(=O)oc2c1
inactive: [1] -17.4% | [2] -25.9% | [3] -16.9% | [4] -17.6% | [5] -13.9% | [6] -16.1%

ONc1ncnc2[nH]cc(Br)c12
inactive: [1] 4% | [2] -6.8% | [3] -5.65% | [4] 2.6% | [5] -4.5% | [6] 9.7%

COc1c(C)c(C)c(OC(C)=O)c(C)c1COC(C)=O
inactive: [1] 53.9% | [2] 23.8% | [3] 33.2% | [4] 25.6% | [5] 42.9% | [6] 64.7%

C=C(CCC(Cl)C(COS(=O)(=O)c1ccc(C)cc1)OC(CCCO[Si](c1ccccc1)(c1ccccc1)C(C)(C)C)OCC)[Si](C)(C)C (stereo unspecified)
inactive: [1] 68.2% | [2] 65.7% | [3] 60.6% | [4] 69.1% | [6] 58.4%
active: [5] 73%

CCSC(SCC)C(Nc1ccc([N+](=O)[O-])cc1[N+](=O)[O-])C(OC(C)=O)C(OC(C)=O)C(COC(C)=O)OC(C)=O (stereo unspecified)
inactive: [1] 30.9% | [2] 9.65% | [3] 10.2% | [4] 14.8% | [5] -2.9% | [6] 12.8%

CCCCCC(N)C(=O)O (stereo unspecified)
inactive: [1] 1.7% | [2] 6% | [3] -14.5% | [4] -22.1% | [5] -2.35% | [6] -17.9%
